Reference: PubChem BioAssay (EPA / NIEHS)
Where “and” joins values, the source holds several entries; their conditions need not be identical. Identical values can stand only once. Where a structure was tested more than once in an assay, its records may differ in their call. Calls of active or inactive are those of the source. Rule for the calls: active = hit-call score of the fitted dose curve at least 0.9, where 1 is the maximum; inactive = score below 0.9.

Experiments:
[1] = CEETOX_H295R_OHPREG: CeeTox H295R High-throughput Steroidogenesis Assay for OH-Pregnenolone (OHPREG) (AID 2283434); details: actives raise or lower the signal
Procedure, shortened: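 Human adrenal H295R cells were prestimulated 48 h with 10 uM forskolin, then exposed 48 h to chemical in 0.1% DMSO. Medium 17alpha-hydroxypregnenolone was quantified by HPLC-MS/MS after MTBE extraction; bidirectional fitting versus DMSO baseline.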

[2] = CEETOX_H295R_ANDR: CeeTox H295R High-throughput Steroidogenesis Assay for Androstenedione (ANDR) (AID 2283436); details: actives raise or lower the signal
Procedure, shortened: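 H295R human adrenal cells (passages ≤10) were exposed to test chemicals for 48 h; androstenedione in medium was MTBE-extracted and quantified by HPLC-MS/MS against a 7-point standard curve. Bidirectional fitting used DMSO as baseline.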

[3] = CEETOX_H295R_CORTIC: CeeTox H295R High-throughput Steroidogenesis Assay for Corticosterone (CORTIC) (AID 2283437); details: actives raise or lower the signal;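 note: corticosterone secreted into medium quantified by mass spectrometry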
Procedure, shortened: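 H295R cells were prestimulated 48 h with 10 uM forskolin, then exposed 48 h to test chemical in 0.1% DMSO. Medium corticosterone was MTBE-extracted and quantified by HPLC-MS/MS; bidirectional fit versus DMSO baseline.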

[4] = CEETOX_H295R_DOC: CeeTox H295R High-throughput Steroidogenesis Assay for DOC (AID 2283439); details: actives raise or lower the signal
Procedure, shortened: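 H295R adrenal cells prestimulated 48 h with 10 uM forskolin, then exposed 48 h to test chemical (0.1% DMSO final). Medium 11-deoxycorticosterone extracted with MTBE, quantified by HPLC-MS/MS; bidirectional fit versus DMSO baseline; MTT viability in same wells.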

[5] = CEETOX_H295R_ESTRADIOL: CeeTox H295R High-throughput Steroidogenesis Assay for Estradiol (AID 2283440); details: actives raise or lower the signal;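 note: estradiol secreted into medium quantified by LC-MS/MS after dansyl derivatisation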
Procedure, shortened: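 H295R adrenocortical cells were prestimulated with 10 uM forskolin for 48 h, then exposed to test chemical in 0.1% DMSO for 48 h. Medium estradiol was extracted with MTBE, dansyl-derivatized and quantified by HPLC-MS/MS; bidirectional fit versus DMSO.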

[6] = CEETOX_H295R_ESTRONE: CeeTox H295R High-throughput Steroidogenesis Assay for Estrone (AID 2283441); details: actives raise or lower the signal;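 note: estrone secreted into medium measured by LC-MS/MS after dansyl derivatization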
Procedure, shortened: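 H295R cells; 48 h forskolin (10 uM) prestimulation; 48 h compound exposure, 0.1% DMSO final. Medium estrone: MTBE extraction, dansyl derivatization, HPLC-MS/MS. Bidirectional fit vs DMSO.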

[7] = CEETOX_H295R_PROG: CeeTox H295R High-throughput Steroidogenesis Assay for Progesterone (PROG) (AID 2283442); details: actives raise or lower the signal;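 for AC50: human H295R adrenal cells primed with 10 µM forskolin before dosing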
Procedure, shortened: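 H295R human adrenal cells were prestimulated with 10 uM forskolin for 48 h, then exposed to test chemical (0.1% DMSO final) for 48 h. Medium progesterone was MTBE-extracted and quantified by HPLC-MS/MS, with bidirectional fitting against DMSO.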

[8] = read-out: Tumor necrosis factor receptor superfamily member 6 (Homo sapiens) (UniProt P25445); experiment: LTEA_HepaRG_FAS: Life Technologies and Expression Analysis (LTEA) Assay for Fas cell surface death receptor (FAS) using HepaRG (AID 2283447); details: mRNA level, 48 h; actives raise or lower the signal
Procedure, shortened: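 Differentiated human HepaRG cells, pre-cultured 48 h, were exposed in duplicate for 48 h to 8-point half-log concentrations (top 100 uM, 0.5% DMSO) in serum-free induction medium; FAS mRNA measured by qRT-PCR, normalized to ACTB/GAPDH/POLR2A, bidirectional fit versus DMSO.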

[9] = read-out: Fatty acid synthase (Homo sapiens) (UniProt P49327); experiment: LTEA_HepaRG_FASN: Life Technologies and Expression Analysis (LTEA) Assay for Fatty Acid Synthase (FASN) using HepaRG (AID 2283448); details: mRNA level, 48 h; actives raise or lower the signal
Procedure, shortened: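 Differentiated human HepaRG cells were exposed for 48 h in serum-free induction medium to eight half-log concentrations up to 100 uM in 0.5% DMSO, in duplicate. FASN mRNA was quantified by TaqMan qRT-PCR, normalized to ACTB/GAPDH/POLR2A, and fitted bidirectionally against DMSO.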

[10] = read-out: Cyclin D2 (CCND2), CCND2 (gene 894); experiment: LTEA_HepaRG_CCND2: Life Technologies and Expression Analysis (LTEA) Assay for Cyclin D2 (CCND2) using HepaRG (AID 2283449); details: mRNA level, 48 h; actives raise or lower the signal;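 note: CCND2 transcript measured by TaqMan qRT-PCR and normalised to three housekeeping genes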
Procedure, shortened: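 Differentiated human HepaRG cells were exposed for 48 h in serum-free induction medium to eight half-log concentrations topping at 100 uM (0.5% DMSO vehicle). CCND2 mRNA was quantified by TaqMan qRT-PCR, normalised to ACTB, GAPDH and POLR2A, and fitted bidirectionally against DMSO.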

[11] = read-out: Cyclin Dependent Kinase Inhibitor 1A (CDKN1A), CDKN1A (gene 1026); experiment: LTEA_HepaRG_CDKN1A: Life Technologies and Expression Analysis (LTEA) Assay for Cyclin Dependent Kinase Inhibitor 1A (CDKN1A) using HepaRG (AID 2283450); details: mRNA level, 48 h; actives raise or lower the signal
Procedure, shortened: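 Differentiated human HepaRG cells, pre-cultured 48 h, were exposed in duplicate for 48 h in serum-free induction medium to eight half-log concentrations up to 100 uM (0.5% DMSO). CDKN1A mRNA was measured by qRT-PCR, normalized to ACTB/GAPDH/POLR2A, bidirectionally fitted versus DMSO.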

[12] = read-out: flavin-containing dimethylaniline monooxygenases 3 (FMO3), FMO3 (gene 2328); experiment: LTEA_HepaRG_FMO3: Life Technologies and Expression Analysis (LTEA) Assay for flavin-containing dimethylaniline monooxygenases 3 (FMO3) using HepaRG (AID 2283453); details: mRNA level, 48 h; actives raise or lower the signal;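 for AC50: FMO3 transcript by TaqMan qRT-PCR normalized to ACTB GAPDH and POLR2A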
Procedure, shortened: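 HepaRG, 48 h exposure, 8-pt half-log series from 100 uM, 0.5% DMSO vehicle, duplicates; FMO3 transcript by Fluidigm TaqMan qRT-PCR, housekeeping-normalized; gain/loss fit vs DMSO.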

[13] = read-out: Cytochrome P450 (CYP1A1), CYP1A1 (gene 1543); experiment: LTEA_HepaRG_CYP1A1: Life Technologies and Expression Analysis (LTEA) Assay for Cytochrome P450 (CYP1A1) using HepaRG (AID 2283454); details: mRNA level, 48 h; actives raise or lower the signal
Procedure, shortened: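 Differentiated HepaRG cells in serum-free induction medium were exposed in duplicate for 48 h to eight half-log concentrations up to 100 uM in 0.5% DMSO. CYP1A1 mRNA was quantified by TaqMan qRT-PCR, normalized to ACTB, GAPDH and POLR2A.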

[14] = read-out: CFLAR gene, CFLAR (gene 8837); experiment: LTEA_HepaRG_CFLAR: Life Technologies and Expression Analysis (LTEA) Assay for CFLAR gene using HepaRG (AID 2283455); details: mRNA level, 48 h; actives raise or lower the signal
Procedure, shortened: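 HepaRG cells were plated for 48 h, switched to serum-free induction medium, then exposed in duplicate for 48 h to 8 concentrations (top 100 uM, half-log steps, 0.5% DMSO). CFLAR mRNA was measured by qRT-PCR, normalized to ACTB, GAPDH and POLR2A.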

[15] = read-out: Forkhead box O1 (FOXO1), FOXO1 (gene 2308); experiment: LTEA_HepaRG_FOXO1: Life Technologies and Expression Analysis (LTEA) Assay for Forkhead box O1 (FOXO1) using HepaRG (AID 2283456); details: mRNA level, 48 h; actives raise or lower the signal
Procedure, shortened: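 Differentiated human HepaRG cells in serum-free induction medium were exposed in duplicate for 48 h to eight half-log concentrations (top 100 uM, 0.5% DMSO). FOXO1 mRNA was measured by TaqMan qRT-PCR, normalised to ACTB, GAPDH and POLR2A, and fitted bidirectionally against DMSO.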

[16] = CEETOX_H295R_TESTO: CeeTox H295R High-throughput Steroidogenesis Assay for Testosterone (TESTO) (AID 2283457); details: actives raise or lower the signal;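 for AC50: cells exposed to chemicals for 48 h before medium collection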
Procedure, shortened: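 H295R human adrenal cells in DMEM/F12 with ITS+ and Nu-Serum, exposed to chemicals for 48 h. Testosterone in medium measured by MTBE extraction, reverse-phase HPLC-MS/MS; bidirectional fit versus DMSO baseline. MTT viability checked in same wells.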

[17] = read-out: growth arrest and DNA damage 45 (GADD45A), GADD45A (gene 1647); experiment: LTEA_HepaRG_GADD45A: Life Technologies and Expression Analysis (LTEA) Assay for growth arrest and DNA damage 45 (GADD45A) using HepaRG (AID 2283458); details: mRNA level, 48 h; actives raise or lower the signal
Procedure, shortened: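 Differentiated HepaRG cells were exposed in duplicate for 48 h in serum-free induction medium to 8-point half-log concentrations up to 100 uM in 0.5% DMSO. GADD45A mRNA was measured by TaqMan qRT-PCR, normalized to ACTB, GAPDH and POLR2A, with bidirectional fitting versus DMSO.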

[18] = read-out: Forkhead box O3 (FOXO3), FOXO3 (gene 2309); experiment: LTEA_HepaRG_FOXO3: Life Technologies and Expression Analysis (LTEA) Assay for Forkhead box O3 (FOXO3) using HepaRG (AID 2283459); details: mRNA level, 48 h; actives raise or lower the signal
Procedure, shortened: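 Differentiated human HepaRG cells in serum-free induction medium were exposed in duplicate for 48 h to eight half-log concentrations up to 100 uM in 0.5% DMSO. FOXO3 mRNA was quantified by qRT-PCR, normalized to ACTB, GAPDH and POLR2A, with bidirectional fitting versus DMSO.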

[19] = read-out: catalase (CAT), CAT (gene 847); experiment: LTEA_HepaRG_CAT: Life Technologies and Expression Analysis (LTEA) Assay for catalase (CAT) using HepaRG (AID 2283452); details: mRNA level, 48 h; actives raise or lower the signal
Procedure, shortened: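 Differentiated HepaRG cells in serum-free induction medium were dosed 48 h in duplicate, eight half-log concentrations from 100 uM in 0.5% DMSO. Transcript measured by TaqMan qRT-PCR, normalised to ACTB/GAPDH/POLR2A, fitted bidirectionally against DMSO.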

[20] = read-out: Cyclin D1 (CCND1), CCND1 (gene 595); experiment: LTEA_HepaRG_CCND1: Life Technologies and Expression Analysis (LTEA) Assay for Cyclin D1 (CCND1) using HepaRG (AID 2283451); details: mRNA level, 48 h; actives raise or lower the signal;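 note: TaqMan qRT-PCR transcript level normalised to ACTB GAPDH and POLR2A housekeeping genes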
Procedure, shortened: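 Differentiated human HepaRG cells in serum-free induction medium were exposed 48 h to eight half-log concentrations up to 100 uM in 0.5% DMSO; mRNA quantified by TaqMan qRT-PCR, normalized to ACTB, GAPDH, POLR2A, fitted bidirectionally versus DMSO.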

Measured: AC50

Sequence of Fatty acid synthase (Homo sapiens) (P49327 whole entry, looked up): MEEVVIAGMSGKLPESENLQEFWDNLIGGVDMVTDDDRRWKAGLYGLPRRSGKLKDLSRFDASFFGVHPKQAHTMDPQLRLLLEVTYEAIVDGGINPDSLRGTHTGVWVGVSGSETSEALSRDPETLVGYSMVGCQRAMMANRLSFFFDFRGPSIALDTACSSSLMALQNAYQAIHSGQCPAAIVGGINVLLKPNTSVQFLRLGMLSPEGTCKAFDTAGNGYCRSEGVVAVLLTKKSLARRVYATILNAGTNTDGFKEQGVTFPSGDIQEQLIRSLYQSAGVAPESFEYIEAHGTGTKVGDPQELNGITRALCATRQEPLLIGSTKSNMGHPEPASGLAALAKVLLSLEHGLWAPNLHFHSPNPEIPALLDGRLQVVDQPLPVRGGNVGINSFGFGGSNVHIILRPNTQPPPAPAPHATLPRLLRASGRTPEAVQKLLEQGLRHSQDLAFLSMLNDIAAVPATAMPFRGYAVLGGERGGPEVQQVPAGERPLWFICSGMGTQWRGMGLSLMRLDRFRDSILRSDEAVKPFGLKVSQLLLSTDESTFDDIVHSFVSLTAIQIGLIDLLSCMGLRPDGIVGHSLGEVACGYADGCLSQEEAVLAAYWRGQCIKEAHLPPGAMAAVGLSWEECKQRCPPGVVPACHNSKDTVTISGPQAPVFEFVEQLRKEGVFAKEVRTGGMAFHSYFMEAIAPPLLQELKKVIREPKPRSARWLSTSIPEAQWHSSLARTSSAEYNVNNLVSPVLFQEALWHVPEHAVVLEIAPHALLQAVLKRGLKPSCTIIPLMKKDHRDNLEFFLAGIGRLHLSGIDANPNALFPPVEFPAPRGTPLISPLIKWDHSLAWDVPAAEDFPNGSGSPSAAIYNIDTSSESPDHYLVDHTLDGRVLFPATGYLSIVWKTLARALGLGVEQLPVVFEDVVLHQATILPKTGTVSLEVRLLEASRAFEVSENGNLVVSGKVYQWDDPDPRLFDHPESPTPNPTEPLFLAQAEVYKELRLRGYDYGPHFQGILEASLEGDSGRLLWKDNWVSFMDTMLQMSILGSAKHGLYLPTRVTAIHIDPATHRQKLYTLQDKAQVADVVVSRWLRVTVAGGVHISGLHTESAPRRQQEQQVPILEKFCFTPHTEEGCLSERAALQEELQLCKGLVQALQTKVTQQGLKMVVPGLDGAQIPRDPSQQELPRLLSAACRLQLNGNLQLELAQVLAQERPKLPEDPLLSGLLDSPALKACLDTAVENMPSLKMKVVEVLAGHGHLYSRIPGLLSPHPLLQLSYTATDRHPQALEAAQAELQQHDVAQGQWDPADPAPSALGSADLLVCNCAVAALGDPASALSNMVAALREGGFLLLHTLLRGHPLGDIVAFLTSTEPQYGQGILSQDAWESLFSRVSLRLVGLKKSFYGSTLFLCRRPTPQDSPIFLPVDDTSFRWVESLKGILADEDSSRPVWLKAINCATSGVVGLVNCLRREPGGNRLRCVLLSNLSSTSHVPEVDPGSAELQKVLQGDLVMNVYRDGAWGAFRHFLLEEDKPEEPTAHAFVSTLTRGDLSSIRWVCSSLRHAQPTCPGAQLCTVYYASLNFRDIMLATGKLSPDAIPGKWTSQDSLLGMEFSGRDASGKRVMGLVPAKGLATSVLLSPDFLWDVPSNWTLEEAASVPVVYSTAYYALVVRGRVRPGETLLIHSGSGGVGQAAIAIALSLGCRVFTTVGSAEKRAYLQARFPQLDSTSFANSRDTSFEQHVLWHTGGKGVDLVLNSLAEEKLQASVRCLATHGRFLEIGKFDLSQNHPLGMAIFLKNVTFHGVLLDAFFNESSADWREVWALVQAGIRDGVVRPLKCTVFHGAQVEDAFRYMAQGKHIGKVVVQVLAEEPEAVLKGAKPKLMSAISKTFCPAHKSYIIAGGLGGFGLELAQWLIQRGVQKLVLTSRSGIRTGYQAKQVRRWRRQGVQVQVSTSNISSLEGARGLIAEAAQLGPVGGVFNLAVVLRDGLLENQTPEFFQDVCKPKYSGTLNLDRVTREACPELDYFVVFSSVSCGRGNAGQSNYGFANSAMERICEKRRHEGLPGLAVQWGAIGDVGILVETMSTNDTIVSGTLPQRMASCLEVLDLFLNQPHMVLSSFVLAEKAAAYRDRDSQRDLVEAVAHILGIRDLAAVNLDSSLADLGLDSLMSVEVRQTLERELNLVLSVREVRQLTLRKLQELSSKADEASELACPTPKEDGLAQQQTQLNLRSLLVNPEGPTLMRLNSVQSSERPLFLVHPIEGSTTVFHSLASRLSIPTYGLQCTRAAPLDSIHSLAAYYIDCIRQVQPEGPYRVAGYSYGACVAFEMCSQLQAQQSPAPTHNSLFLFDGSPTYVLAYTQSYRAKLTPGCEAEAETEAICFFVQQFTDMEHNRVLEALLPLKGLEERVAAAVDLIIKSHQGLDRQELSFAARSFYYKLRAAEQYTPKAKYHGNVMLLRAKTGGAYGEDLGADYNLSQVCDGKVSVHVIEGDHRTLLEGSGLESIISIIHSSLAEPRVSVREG

O=[N+]([O-])/N=C1\NCCN1Cc1ccc(Cl)nc1
active: [9] 20.6 µM | [11] 12.2 µM | [12] 34.6 µM | [13] 9.92 µM | [14] 26.3 µM | [17] 23.6 µM | [18] 26.9 µM
not listed: [19] | [20]
inactive: all other assays above

CCN(CC)C(=O)SCc1ccc(Cl)cc1
active: [1] 19.3 µM | [4] 22.6 µM | [13] 41.6 µM
inactive: [3] | [7] | [8] | [9] | [11] | [12] | [14] | [17] | [18]

O=C(O)COc1ccc(Cl)cc1Cl
active: [13] 43.4 µM
not listed: [2] | [5] | [6] | [15] | [16] | [20]
inactive: all other assays above

Oc1ccc(Cl)cc1Cc1ccccc1
active: [2] 78 µM | [4] 39.9 µM | [9] 87.9 µM and 74.3 µM and 81.6 µM | [13] 84.7 µM and 81.3 µM and 84.4 µM | [14] 82.3 µM | [16] 78 µM | [18] 91.5 µM and 87.9 µM
inactive: [1] | [3] | [7] | [8] | [10] | [11] | [12] | [14] | [17] | [18]

CCCN(CCOc1c(Cl)cc(Cl)cc1Cl)C(=O)n1ccnc1
inactive: [8] | [10] | [18]
active: [1] 0.159 µM | [3] 0.0122 µM | [4] 0.0358 µM | [7] 0.211 µM | [9] 77.4 µM | [11] 30.5 µM | [20] 89.8 µM | [12] 33 µM | [13] 2.56 µM | [14] 85.2 µM | [17] 45.8 µM
